# AmpC inh no detg: inhibitors of E. coli AmpC beta-lactamase without detergent; P00811; AmpC nitrocefin hydrolysis, absorbance 480 nm, 0.0001% Triton; Potency, µM (top dose mostly 57.1 µM), for inactives: top-dose activity change, negative = inhibition, most hits filed as inhibitors; 0.52% of 330,000 active; AID 485341;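 further: plate controls were no compound for no effect and no enzyme for full effect; nearly all actives have a fitted effect of over 20% in size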
# Target sequence (P00811 whole entry, looked up): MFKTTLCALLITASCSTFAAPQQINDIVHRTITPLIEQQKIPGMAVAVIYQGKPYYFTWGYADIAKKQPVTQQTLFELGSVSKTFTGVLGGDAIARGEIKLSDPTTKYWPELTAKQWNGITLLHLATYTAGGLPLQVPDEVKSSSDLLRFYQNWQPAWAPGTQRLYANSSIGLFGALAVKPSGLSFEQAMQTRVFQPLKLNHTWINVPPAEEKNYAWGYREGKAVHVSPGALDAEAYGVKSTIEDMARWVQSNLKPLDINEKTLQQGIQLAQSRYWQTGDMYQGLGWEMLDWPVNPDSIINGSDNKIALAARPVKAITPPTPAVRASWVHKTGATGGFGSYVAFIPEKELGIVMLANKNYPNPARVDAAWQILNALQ
#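 20 mM phosphate pH 7.0 + 0.01% (detergent screen) or 0.0001% Triton X-100; 5.3 nM AmpC reagent; cpd preinc 15 min RT; nitrocefin (800 uM stock) to start; A480 q20 s × 4 min; Activity was normalised to no-enzyme and no-compound control wells.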
# Pf growth 96h: inhibits malaria parasite growth, 96 h; 6.9% of 320,000 active; P. falciparum luciferase reporter growth, 96 h; Potency, µM (top dose mostly 28.7 µM), for the others: top-dose activity change, negative = inhibition, actives largely listed as inhibitors; further: on the % scale 0 is the no-effect control and ±100 the full control effect
#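 Compounds incubated with erythrocytes infected by luciferase-expressing P. falciparum (2% hematocrit, 0.05% parasitemia final) for 96 hours, 37 C in 5% CO2. Growth inhibition scored as decreased luciferase luminescence.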
# AmpC detergent: blocks E. coli AmpC beta-lactamase in detergent assay; Potency, µM (series often up to 114 µM), for the others: at the top dose activity change, negative = inhibition, hits mostly inhibitors; AID 485294; AmpC hydrolysis of nitrocefin, absorbance 480 nm, 0.01% Triton; 0.041% of 370,000 active;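 further: 0% = no-compound wells and -100% = no-enzyme wells; nearly all actives have a fitted effect of over 25% in size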
#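 AmpC (5.3 nM in the dispensed reagent) in 20 mM phosphate pH 7.0 with 0.01% (detergent screen) or 0.0001% Triton X-100 was preincubated with compounds for 15 min at room temperature. Nitrocefin was then added from an 800 uM solution, and hydrolysis was followed at 480 nm.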
# Sm TGR inh: S. mansoni TGR enzyme inhibition. Q962Y6. purified TGR, DTNB reduction, TNB absorbance 405 nm. Potency, µM (highest dose often 114 µM), for inactives: top-dose activity change, negative = inhibition, actives largely listed as inhibitors. 3% of 360,000 active. AID 485364; further: on the % scale 0 is the no-effect control and ±100 the full control effect; nearly all actives have a fitted effect of over 60% in size
#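 TGR 20 nM + NADPH 100 uM (dispensed conc.), cpd preinc 15 min RT; start with NADPH (500 uM addition) then DTNB (15 mM addition). Kinetic TNB absorbance, 405 nm filter. Four-parameter Hill fit across titration.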
# SARS PLpro yeast: blocks SARS-CoV papain-like protease in a yeast assay. 0.19% of 330,000 active. S. cerevisiae expressing SARS-CoV PLpro, growth rescue. Potency, µM (series often up to 32.9 µM), for the others: at the highest dose activity, positive = growth rescue, hits mostly activators; calls by dose curve; further: 0% is about no effect; nearly all actives have a fitted effect of over 55% in size
# Pf growth 48h: inhibits P. falciparum growth in the first generation, 48 h | P. falciparum luciferase growth in erythrocytes, 48 h | Potency, µM (highest dose often 28.7 µM), without a hit: top-dose activity change, negative = inhibition, most hits filed as inhibitors | 5.9% of 310,000 active; further: on the % scale 0 is the no-effect control and ±100 the full control effect
#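 Here the parasites carry a stable luciferase gene and grow inside erythrocytes in Albumax-based RPMI medium with compound for one erythrocytic cycle. Activity is scored as loss of luminescent signal.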
# The depositor's hits bear a star; i = inactive; ? = inconclusive; . = not tested or not shown; [ ] = remark or other dose. Hits are enriched below; roughly 12% of the tested compounds scored in any of these assays. Unless noted, the call rests on the fitted dose curve; in most records, active means well fitted curve in the direction sought with a large enough effect; inconclusive means small, poorly fitted or top-dose-only effect, or another doubt; inactive means no such curve, though single readings can be large; an effect the other way counts as inactive or inconclusive. Potency means the concentration at half of the fitted maximal effect.
SMILES,AmpC inh no detg,Pf growth 96h,AmpC detergent,Sm TGR inh,SARS PLpro yeast,Pf growth 48h
CCNC(=S)Nc1ccc(Cl)cc1,-22.9%,-15.9%,6.1%,?,25.0%,0.6%
COCCn1c(=NC(=O)/C=C/c2cccs2)sc2cc(NC(C)=O)ccc21,55.8%,8.28µM*,?,-7.4%,-9.9%,?
Cc1cccc(NC(=O)c2nc(S(C)(=O)=O)ncc2Cl)c1,.,.,1.6%,4.47µM*,.,.
CCOC(=O)C1CCN(C(=O)Cn2nc(C)n3nc(-c4ccc(CC)cc4)cc3c2=O)CC1,6.2%,9.3%,-8.4%,-15.7%,-13.2%,16.0%
Brc1ccc2c(c1)C(OC1CN3CCC1CC3)c1ccccc1CS2 (stereo not drawn),124.7%,10.4µM*,-13.5%,89.1µM*,6.6%,?
Cc1ccsc1C(=O)C1CCCN(Cc2cccn2-c2ccc(Cl)cn2)C1 (stereo not drawn),27.6%,?,6.4%,18.2%,-0.6%,3.7µM*
CCOc1ccc(NC(=O)CC2C(=O)N(c3ccc(OC)cc3)C(=O)N2C2CCCCC2)cc1 (stereo not drawn),.,.,4.4%,9.1%,.,.
Cc1cccc(NC(=O)Cn2nc3c4ccccc4n(Cc4ccccc4)cc-3c2=O)c1,.,.,1.5%,0.6%,.,.
CS(=O)(=O)n1nc(-c2ccco2)nc1NCc1ccccc1Cl,.,.,1.1%,-34.7%,.,.
CC(=O)Nc1nc2ccccc2n1Cc1ccccc1C,-23.2%,34.0%,-12.7%,-10.3%,6.9%,7.38µM*
CCCCc1nc2cc(C(=O)N(C)C(C)c3ccccn3)ccc2o1 (stereo not drawn),48.1%,22.1%,?,1.2%,1.3%,-3.0%
c1cc2c(cc1OCCNC1CCCC1)CCC2,-1.9%,11.7µM*,0.5%,-1.0%,0.3%,-18.4%
Oc1ccc(/C=C/c2nc(-c3ccccc3O)n(-c3ccccc3)n2)cc1,-39.2%,52.5%,-4.9%,-17.0%,-34.3%,?
O=C(NC1=NCCS1)NC12CC3CC(CC(C3)C1)C2,-5.2%,1.17µM*,-20.2%,-9.2%,-26.9%,-0.2%
CN(C)NC1CCS(=O)(=O)C1 (stereo not drawn),-6.5%,8.3%,3.2%,1.58µM*,3.5%,15.9%
Cn1c(=O)c(C(=O)COC(=O)c2cc(C(F)(F)F)nc3c(C(F)(F)F)cccc23)c(N)n(CC2CC2)c1=O,-32.2%,-20.4%,?,-2.6%,-6.8%,6.0%
Cc1cccc(Cn2cc(C(=O)c3ccccc3)c(=O)c3cc4c(cc32)OCO4)c1,.,.,-8.6%,-0.5%,.,.
CCCOc1ccc(C2c3c(-c4ccccc4O)n[nH]c3C(=O)N2CCCOCC)cc1OCC (stereo not drawn),.,.,3.8%,-6.1%,.,.
COc1ccc(/C=N/Nc2cc(N3CCCC3)nc(N3CCCC3)n2)cc1,-2.9%,?,8.5%,0.3%,-7.1%,?
CO/N=C/C(C#N)c1ncc(C(F)(F)F)cc1Cl (stereo not drawn),-18.0%,53.0%,-1.0%,?,-1.2%,31.7%
N#Cc1ccc2c(c1)NC(=O)C1CCCN21 (stereo not drawn),-41.6%,11.0%,2.0%,20µM*,-1.2%,?
Cc1cccc(C(=O)NN2C(=O)C3C(c4ccccc4)C=CC(c4ccccc4)C3C2=O)c1 (stereo not drawn),-16.7%,38.1%,-11.0%,-7.2%,-8.5%,17.5%
Cc1cccc(OCC(=O)Nc2nnc(S(=O)(=O)N3CCCCC3)s2)c1,-37.0%,7.38µM*,-5.2%,2.4%,6.1%,18.6%
COC(=O)C1=C(c2ccc3ccccc3c2)C[C@@H]2CC[C@H]1N2C(=O)N1CCC(C)CC1,97.4%,?,5.8%,-15.8%,2.9%,9.28µM*
CCN(C(=O)c1cnc(NC(C)C)cc1C(F)(F)F)c1ccc(Cl)cc1,83.9%,11.7µM*,0.6%,4.9%,-2.1%,?
SMILES,AmpC inh no detg,Pf growth 96h,AmpC detergent,Sm TGR inh,SARS PLpro yeast,Pf growth 48h
Cc1cccn2c(=O)c(/C=C(\C#N)C(=O)NC3CCS(=O)(=O)C3)c(N3CCC(C(N)=O)CC3)nc12 (stereo not drawn),-0.8%,-1.1%,?,-6.4%,16.3%,-22.6%
CCCCNC(=S)Nc1cccc(S(=O)(=O)NC2=NCCC2)c1,-16.9%,-3.4%,0.3%,39.8µM*,7.9%,3.6%
O=C(c1cccc(Cl)c1)C1CCCN(Cc2ccc(N3CCNC3=O)cc2)C1 (stereo not drawn),55.2%,9.28µM*,-13.6%,.,0.2%,?
CCOC(=O)c1ccc(N2C(=O)CC(N3CC=C(c4ccc(F)cc4)CC3)C2=O)cc1 (stereo not drawn),-0.5%,.,1.3%,5.62µM*,-22.7%,?
Cc1ccc(NC(=O)c2ccc3nccnc3c2)c(C)c1,-18.7%,-23.8%,-12.8%,56.2µM*,-2.2%,69.0%
Cn1c(SCc2nnc(-c3ccccc3)o2)nc2ccccc21,-0.9%,-10.1%,13.3%,6.6%,1.4%,-9.8%
Cc1cc(C)cc(NC(=O)c2cn3c4c(ccc(Cl)c4c2=O)OC(C)C3)c1 (stereo not drawn),.,.,15.5%,-1.3%,.,.
Cc1ccc(S(=O)(=O)NC(=O)NC2CCCCCCC2)cc1,.,-14.0%,.,.,.,4.4%
CC(=O)Nc1ccc2nc(CN3CCN(Cc4ccc(F)cc4)C(CCO)C3)ccc2c1 (stereo not drawn),35.7%,?,-6.8%,25.1µM*,0.4%,?
CN(C)/C=N/c1nc(-c2ccc3c(c2)OCO3)cs1,-19.6%,403.6%,-2.3%,8.2%,-4.6%,i
OCC[N+]12CCC(CC1)C(C(O)(c1ccccc1)c1ccccc1)C2 (stereo not drawn),-0.8%,-38.4%,2.4%,3.2%,1.1%,?
Cc1cc(C)cc(NC(=O)CSc2ccc(-c3ccco3)nn2)c1,-14.8%,?,-0.7%,22.4µM*,-15.5%,15.0%
CCOC(=O)c1cc(-c2ccccc2)nc2nc(N3CCCCC3)sc12,-22.7%,51.2%,0.9%,4.6%,8.8%,-8.6%
CCOC(=O)c1ccc(NC(=O)CSc2nnc(CNc3ccc(OC)cc3)n2C)cc1,28.5%,2.2%[5.75 µM],0.3%,?,10.6%,6.57µM*
CCOc1ccc(C2=Cc3cc(OC)c(OC)cc3C(=C(Cl)Cl)O2)cc1,21.7%,?,0.2%,35.5µM*,2.3%,.
CCN1CCN(c2ncc3c(n2)CCN(CC(C)C)C3)CC1,.,.,1.8%,-10.4%,.,.
O=C(c1cc(-c2ccc(O)cc2)on1)N1CCc2ccccc2C1,-31.8%,0.37µM*,-11.1%,1.7%,-23.7%,.
